Test results as given in ChEMBL document CHEMBL1157539, “Thousands of chemical starting points for antimalarial lead identification” (Nature, 2010).

Tests used:
Assay type in all cases: functional
Plasmodium falciparum [1] = assay: GSK_TCMDC: Inhibition of Plasmodium falciparum 3D7 in whole red blood cells, using parasite LDH activity as an index of growth. Test compounds present at 2uM
Plasmodium falciparum [2] = assay: GSK_TCMDC: Inhibition of Plasmodium falciparum Dd2 in whole red blood cells, using parasite LDH activity as an index of growth. Test compounds present at 2uM
HepG2 = assay: GSK_TCMDC: Percent inhibition of human HepG2 cell line. Test compounds present at 10uM.

| Structure (SMILES) | Inhibition (Plasmodium falciparum [1]) | Inhibition (Plasmodium falciparum [2]) | Inhibition (HepG2) |
| --- | --- | --- | --- |
| NC(=O)c1ccc(C(=O)Nc2cccc(-c3cccc(-c4nc5cc(C(F)(F)F)ccc5[nH]4)c3)c2)cc1 | 100% | 36% | 63% |
| CC(=O)Nc1ccc2[nH]cc(C3CCN(CC4CCC(NC(=O)/C=C/c5ccccc5Cl)CC4)CC3)c2n1 (configuration not stated) | 100% | 79% | 16% |
| Cc1ccc(-c2nc(N3CCN(C(=O)c4ccco4)CC3)c3ccc(Cl)cc3n2)cc1 | 90% | 78% | 17% |
| Cc1cc(I)ccc1Nc1nc2nonc2nc1Nc1ccc(I)cc1C | 100% | 96% | 78% |
| O=C(Nc1cccc(-c2cccc(-c3nc4cc(C(F)(F)F)ccc4[nH]3)c2)c1)c1ccoc1 | 99% | 61% | 32% |
| Cc1ccc(C(=O)Nc2ccc(-c3nc4ccccc4[nH]3)cc2)cc1S(=O)(=O)N1CCOCC1 | 90% | 16% | 56% |
| CC(C)c1cc(C(=O)N[C@@H](Cc2ccccc2)[C@H](O)CNC2CCCCC2)cc(N2CCCC2=O)c1 | 100% | 98% | 0% |
| CC[C@H](C)CNC(=O)c1cncc(-c2ccc(CNC3CCCC3)cc2)c1.O=C(O)C(F)(F)F | 97% | 5% | 0% |
| CC(C)NCc1cc(Nc2ccnc3cc(Cl)ccc23)ccc1O.Cl | 100% | 100% | 27% |
| O=C(CSc1nc(-c2ccccc2Cl)ns1)Nc1ccc2c(c1)OCO2 | 93% | 77% | 0% |
| COc1ccc(S(=O)(=O)NC2CCN(c3ccnc4cc(Cl)ccc34)C2)cc1.O=C(O)C(F)(F)F (configuration not stated) | 100% | 86% | 12% |
| CCNc1cc(C)nc(Nc2ccc(NC(=O)Cc3ccc(OC)cc3)cc2)n1 | 100% | 47% | 30% |
| CCN(CC)CCNc1nc(C=Cc2ccc(Cl)cc2)nc2cc3ccccc3cc12 | 100% | 99% | 83% |
| CC(C)C(C)(C#N)NC(=O)CSc1nc2ccc([N+](=O)[O-])cc2s1 (configuration not stated) | 95% | 81% | 0% |
| COc1ccc(Br)cc1/C=C/C(=O)Nc1cccc(C2CCCN(C)C2)c1.O=CO (configuration not stated) | 99% | 30% | 12% |
| Cc1ccc(C(NC(=O)Cc2ccccc2)c2ccc3cccnc3c2O)cc1 (configuration not stated) | 94% | 77% | 47% |
| Cl.N=C(N)c1cc(Br)cc(NC(=O)Nc2cc(Br)cc(C(=N)N)c2)c1 | 93% | 76% | 0% |
| O=C(NC(c1ccccc1)c1ccc2cccnc2c1O)c1ccccc1 (configuration not stated) | 94% | 63% | 53% |
| Cc1cc(N2CCN(CC3CCN(C)CC3)CC2)nc(Nc2ccc(Cl)cc2)n1 | 99% | 89% | 20% |
| Cc1cccc2c3c([nH]c12)C1(CCN(CCc2ccccc2)CC1)NC(C(=O)NCc1ccccc1)C3 (configuration not stated) | 86% | 52% | 10% |
| CCOc1c(OC)ccc2c1CCN(CCN1CCC(CNC(=O)c3ccc(-c4ccc(C#N)cc4)cc3)CC1)C2 | 92% | 61% | 45% |
| CCCC(C)c1cnc2nc(N)nc(N)c2c1C (configuration not stated) | 95% | 1% | 67% |
| COC(=O)c1ccc(CCC(C)NCC(O)c2cccc(Cl)c2)cc1.Cl (configuration not stated) | 100% | 94% | 0% |
| CS(=O)(=O)Nc1ccc2[nH]cc(C3CCN(CCCCCNC(=O)/C=C/c4ccc(Cl)c(Cl)c4)CC3)c2c1 | 100% | 0% | 1% |
| O=C(/C=C/c1ccc(Cl)c(Cl)c1)NCCCCCN1CCC(NC(=O)Nc2ccccc2Cl)CC1 | 100% | 23% | 56% |

| Structure (SMILES) | Inhibition (Plasmodium falciparum [1]) | Inhibition (Plasmodium falciparum [2]) | Inhibition (HepG2) |
| --- | --- | --- | --- |
| COc1ccc(-c2ccc(NC(=O)c3cccc(C#N)c3)cc2)cc1CN1CCCN(C)CC1.O=C(O)C(F)(F)F | 100% | 70% | 26% |
| CCOc1c(OC)ccc2c1CCN(CCN1CCC(NC(=O)c3ccc(-c4cccc(C(F)(F)F)c4C(F)(F)F)cc3)CC1)C2 | 100% | 57% | 30% |
| Cc1ccc(C(C)C)c(Oc2ccc3nc(N)nc(N)c3c2)c1 | 96% | 33% | 61% |
| O=C(N[C@@H](Cc1ccccc1)C(=O)NCCN1CCCC1)c1ccc(O)c(-c2ccc(Cl)c(Cl)c2)c1 | 95% | 46% | 8% |
| Cc1cccc2nc(-c3ccc(-c4ccc(CN5CCN(c6ccncc6)CC5)cc4)s3)[nH]c12.O=C(O)C(F)(F)F | 100% | 98% | 85% |
| CC(=O)Nc1nc(C(=O)Nc2ccc(-c3cccc(-c4nc5cccc(C)c5[nH]4)c3)cc2)cs1 | 100% | 73% | 100% |
| Cc1cc(N2CCN(C(=O)OC(C)(C)C)CC2)ccc1N | 92% | 38% | 11% |
| CC[C@H](C)CNC(=O)c1cncc(-c2cccc(CNC3Cc4ccccc4C3)c2)c1.O=C(O)C(F)(F)F | 100% | 76% | 5% |
| CN1CCc2cc(NC(=O)c3cc4ccccc4s3)cc(-c3ccccc3)c2CC1.Cl | 91% | 11% | 20% |
| CCOc1ccc(Nc2cc(C)nc(Nc3ccc(OCC)cc3)n2)cc1 | 100% | 49% | 3% |
| COc1cccc(C=NNc2cc(C)nc3c(OC)cccc23)c1 | 99% | 58% | 6% |
| COc1ccc(O)cc1Cc1cnc2nc(N)nc(N)c2c1C | 92% | 97% | 67% |
| Cc1cc(Nc2ccc(OCc3ccccc3Cl)cc2)c2cc(Cl)ccc2n1.Cl | 100% | 58% | 33% |
| Cc1ccc(CCC(C)NCC(O)c2cccc(Cl)c2)cc1 (configuration not stated) | 97% | 97% | 2% |
| Cn1nc(-c2ccc(NC(=O)Nc3cc(C(F)(F)F)ccc3F)cc2)c2cnc(NCCc3c[nH]cn3)nc21.O=C(O)C(F)(F)F | 99% | 56% | 15% |
| Cc1ccc(CN2CCCN(Cc3cccc(NC(=O)c4ccc(-c5ccccc5)cc4)c3)CC2)cc1C.O=C(O)C(F)(F)F | 84% | 19% | 43% |
| CCn1c(-c2nonc2N)nc2cnc(Oc3cccc(NC(=O)c4ccc(OCCN5CCCC5)cc4)c3)cc21 | 92% | 1% | 25% |
| Cc1cc(N[C@@H](CC(C)C)C(=O)NCc2cccs2)nc(NCCc2ccc(F)cc2)n1.O=C(O)C(F)(F)F | 100% | 59% | 20% |
| O=C(/C=C/c1ccc(Cl)c(Cl)c1)NCCCCCN1CCCC(C(=O)Nc2ccc(F)c(Cl)c2)C1 (configuration not stated) | 99% | 2% | 28% |
| CN1CCCCC1CCc1cc(C(=O)Nc2ccc(-c3ccc(O)cc3)cc2)ccc1O (configuration not stated) | 91% | 11% | 6% |
| CCNc1cc(C(=O)N[C@@H](Cc2ccccc2)[C@H](O)CNC(C)(C)CCCC(C)C)cc(N2CCCCS2(=O)=O)c1.O=CO | 98% | 98% | 5% |
| CN(N=Cc1ccccc1)C(=N)NCCCC#Cc1cccc(CN2CCCC2)c1 | 89% | 3% | 16% |
| CCCCCCCc1c(C)nc2cccc(OC)c2c1O | 95% | 47% | 43% |
| NC(=O)c1cccc(CNC(=O)NC[C@H]2CN(Cc3ccc(Cl)c(Cl)c3)CCO2)c1 | 98% | 65% | 0% |
